A short description of experiment [1]: qHTS assay to identify small molecule antagonists of the sonic hedgehog signaling (Shh) pathway (AID 1259369; calls by dose curve; also: nearly all actives have a fitted effect of over 45% in size; also: potency is read from the fitted curve at half-maximal effect). The procedure, abridged:
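Antagonist mode: compound added to 3T3 Gli1-Luc cells followed by conditioned-medium stimulation, 24 h at 37 C, 5% CO2. Inhibition taken as loss of Gli1-driven luciferase luminescence.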
(qHTS replaces the single test concentration by a dilution series.)

Experiment [2] can be described thus: qHTS assay to identify small molecule agonists of the androgen receptor (AR) signaling pathway in the presence of an antagonist - cell viability counter screen (AID 1259379).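 Also: MDA-kb2 human breast cancer cells carrying an MMTV luciferase reporter; series mostly up to about 92 µM; nearly all actives have a fitted effect of over 25% in size.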 The procedure, abridged: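 Cytotoxicity counter-screen run in the same wells as the nilutamide-challenged (3.0 µM final) AR agonist assay in MDA-kb2 cells. Compounds tested at 15 concentrations for 16 h, 37 °C without CO2; CellTiter-Fluor fluorescence read.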

Experiment [3] can be described thus: qHTS assay to identify small molecule agonists of the estrogen receptor beta (ER-beta) signaling pathway - cell viability counter screen (AID 1259380). Also: nearly all actives have a fitted effect of over 30% in size. The procedure, abridged: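 Cell viability counter screen: CellTiter-Glo luminescence (30 min, room temperature) measured in the same wells as the beta-lactamase readout, after 16 hr compound exposure at 37C of ER-beta-bla HEK293T cells in 2% charcoal-stripped FBS medium.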

Experiment [4] is described as follows: qHTS assay to identify small molecule antagonists of the estrogen receptor beta (ER-beta) signaling pathway - cell viability counter screen (AID 1259382).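 Also: HEK293T cells carrying ER-beta-UAS-bla reporter stimulated with estradiol; series mostly up to about 92 µM; nearly all actives have a fitted effect of over 55% in size.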 The gist of the method: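 Cytotoxicity was measured in the same wells by CellTiter-Glo luminescence after 30 min at room temperature. Cells were ER-beta-bla HEK293T in charcoal-stripped serum, given compound together with 1 nM E2 and incubated 16 h at 37C.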

Experiment [5] addresses Estrogen receptor (Homo sapiens) (UniProt P03372). In words: qHTS assay to identify small molecule agonists of the estrogen receptor alpha (ER-alpha) signaling pathway in the presence of an antagonist (AID 1259383; calls by dose curve; also: top concentration of the series differs between compounds; nearly all actives have a fitted effect of over 15% in size). The procedure, abridged:
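Agonist-mode confirmation run in the presence of 10.0nM (final) ICI-182,780 antagonist. The reporter was ERE-driven luciferase in VM7Luc4E2 cells, grown in charcoal-stripped serum. Cells were exposed to 15-concentration compound series for 22hr, then ONE-Glo luminescence was read.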

The nature of experiment [6]: qHTS assay to identify small molecule agonists of the estrogen receptor alpha (ER-alpha) signaling pathway in the presence of an antagonist - cell viability counter screen (AID 1259386). Also: series mostly up to about 92 µM; nearly all actives have a fitted effect of over 30% in size. The procedure, abridged:
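Compounds tested at 15 concentrations for 22 h at 37C alongside 10.0nM (final) ICI-182,780 antagonist, in VM7Luc4E2 cells grown in phenol red-free, charcoal-stripped medium. Viability read by CellTiter-Fluor fluorescence after 1 h reagent incubation.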

In experiment [7] the target is Progesterone receptor (Homo sapiens) (UniProt P06401). In words: qHTS assay to identify small molecule agonists of the progesterone receptor (PR) signaling pathway (AID 1346784; calls by dose curve; also: nearly all actives have a fitted effect of over 30% in size). The gist of the method: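 Beta-lactamase reporter read-out: after 16 hr compound treatment at 37C and a further 2 hr at room temperature with LiveBLAzer B/G FRET substrate, fluorescence was measured in PR-UAS-bla HEK 293T cells grown in 2% charcoal-stripped serum.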
Sequence of Progesterone receptor (Homo sapiens) (P06401 whole entry, looked up): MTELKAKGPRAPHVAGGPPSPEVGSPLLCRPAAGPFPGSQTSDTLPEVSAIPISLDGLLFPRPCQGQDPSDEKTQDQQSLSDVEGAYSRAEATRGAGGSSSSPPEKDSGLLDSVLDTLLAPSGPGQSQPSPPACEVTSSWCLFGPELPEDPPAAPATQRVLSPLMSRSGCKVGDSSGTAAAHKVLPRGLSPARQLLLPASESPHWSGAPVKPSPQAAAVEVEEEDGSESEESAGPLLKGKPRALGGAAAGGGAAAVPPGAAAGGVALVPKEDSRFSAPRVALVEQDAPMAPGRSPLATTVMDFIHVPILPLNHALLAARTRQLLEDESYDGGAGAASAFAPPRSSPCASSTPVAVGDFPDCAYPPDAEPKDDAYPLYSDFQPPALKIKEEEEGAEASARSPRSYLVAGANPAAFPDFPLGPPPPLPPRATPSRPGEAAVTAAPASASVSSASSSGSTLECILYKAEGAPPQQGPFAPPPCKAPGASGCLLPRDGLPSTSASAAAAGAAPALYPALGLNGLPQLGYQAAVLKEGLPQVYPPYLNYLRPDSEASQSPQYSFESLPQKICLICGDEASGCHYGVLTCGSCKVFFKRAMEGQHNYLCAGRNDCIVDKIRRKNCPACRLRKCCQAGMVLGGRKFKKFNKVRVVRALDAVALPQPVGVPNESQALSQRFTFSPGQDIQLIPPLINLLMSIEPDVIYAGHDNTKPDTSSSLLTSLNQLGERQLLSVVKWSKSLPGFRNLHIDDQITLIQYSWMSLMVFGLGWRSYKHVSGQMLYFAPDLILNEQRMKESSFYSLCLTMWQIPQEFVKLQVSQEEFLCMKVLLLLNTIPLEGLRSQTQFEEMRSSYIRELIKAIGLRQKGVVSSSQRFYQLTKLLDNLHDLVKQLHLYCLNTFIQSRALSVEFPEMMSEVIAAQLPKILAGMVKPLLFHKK

Experiment [8] has the same target. Nature of the experiment: qHTS assay to identify small molecule antagonists of the progesterone receptor (PR) signaling pathway (AID 1346795; active = well fitted inhibition curve with a large enough effect in the signal ratio in the repeat runs, not every such curve was filed as active; the % refers to the signal ratio). The procedure, abridged: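 Read-out is fluorescence from the LiveBLAzer B/G FRET substrate, cleaved by a UAS-controlled beta-lactamase in PR-UAS-bla HEK293T cells after 16 hr exposure to compound plus 1 nM promegestone (final), followed by 2 hr at room temperature.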

A short description of experiment [9]: qHTS assay to identify small molecule antagonists of the progesterone receptor (PR) signaling pathway - cell viability counter screen (AID 1346798).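 Also: HEK293T PR-UAS-bla cells stimulated with the agonist R5020; series mostly up to about 92 µM; nearly all actives have a fitted effect of over 50% in size.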 The gist of the method:
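HEK293T PR-UAS-bla, 2% charcoal-stripped FBS; 4 hr pre-plate; cpd + R5020, 16 h 37C; LiveBLAzer read first; then CellTiter-Glo 30 min RT, luminescence.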

Experiment [10] is described as follows: qHTS assay to identify small molecule agonists of the progesterone receptor (PR) signaling pathway - cell viability counter screen (AID 1346799; calls by dose curve; also: nearly all actives have a fitted effect of over 45% in size). The gist of the method: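 Luminescence from CellTiter-Glo, added after the beta-lactamase FRET read in the same wells, gave cytotoxicity in PR-UAS-bla HEK293T cells treated with compounds for 16 hr at 37C.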
Experiment [11] in a line: qHTS assay to identify small molecule antagonists of the TGF-beta/Smad signaling pathway - cell viability counter screen (AID 1346824). Also: nearly all actives have a fitted effect of over 50% in size. The gist of the method: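 SBE-bla HEK 293T cells, incubated overnight, then compound plus 0.25 ng/mL TGF-beta1 (stock added) for 5 hr at 37 C. Viability was read in the same wells by CellTiter-Glo luminescence after 30 min at room temperature.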

A short description of experiment [12]: qHTS assay to identify small molecule agonists of the TGF-beta/Smad signaling pathway - cell viability counter screen (AID 1346829). Also: top concentration of the series differs between compounds; nearly all actives have a fitted effect of over 45% in size. The procedure, abridged:
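CellTiter-Glo luminescence readout; SBE-bla HEK 293T cells, overnight plating, compound 5 hr at 37 C/5% CO2, then bla substrate 2 hr RT, then CellTiter-Glo 30 min RT.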

Experiment [13] is described as follows: qHTS assay to identify small molecule agonists of the TGF-beta/Smad signaling pathway (AID 1346859; active = well fitted activation curve with a large enough effect in the signal ratio in the repeat runs, not every such curve was filed as active; the % refers to the signal ratio; also: series mostly up to about 77 µM). The gist of the method:
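SBE-bla HEK 293T, 4,000 cells/well, plated o/n; cpd in DMSO, 5 hr, 37 C/5% CO2; B/G FRET substrate 2 hr RT; ex 405, em 460/530 nm.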

The nature of experiment [14]: qHTS assay to identify small molecule agonists or antagonists of the thyroid stimulating hormone receptor (TSHR) signaling pathway - wild type cell line counter screen (AID 1259384; calls by dose curve). The gist of the method: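 Wild-type Hek293 cells, 800/well, 18 h at 37C, then compound with Ro20-1724 for 30 min RT. cAMP by HTRF (cAMP-d2/anti-cAMP cryptate), 1 h RT, fluorescence read. 15 concentrations, triplicates.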

For experiment [15], the target named is Thyrotropin receptor (Homo sapiens) (UniProt P16473). Nature of the experiment: qHTS assay to identify small molecule antagonists of the thyroid stimulating hormone receptor (TSHR) signaling pathway (AID 1259385; calls by dose curve; also: nearly all actives have a fitted effect of over 20% in size). The gist of the method:
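TSHR-HEK293 cells (800/well) plated 18 h, then compounds with Ro20-1724 and TSH at 1.5 ng/mL final, 30 min at room temperature. cAMP quantified by HTRF (cAMP-d2/anti-cAMP-cryptate, 1 h); 15 concentrations in triplicate.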

The target of experiment [16] is Thyrotropin-releasing hormone receptor (Homo sapiens) (UniProt P34981). Nature of the experiment: qHTS assay to identify small molecule antagonists of the thyrotropin-releasing hormone receptor (TRHR) signaling pathway (AID 1346877; active = well fitted inhibition curve with a large enough effect in the repeat runs, not every such curve was filed as active; also: series mostly up to about 51 µM). The gist of the method:
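Antagonist mode: after a 5 min room-temperature compound exposure, cells were stimulated with 1 nM (final) TRH. Dye-loaded TRHR-HEK293 cells were used, and calcium-dependent fluorescence was followed for 3 min, with 15-point titrations run in triplicate.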

Experiment [17] shares this target. Nature of the experiment: qHTS assay to identify small molecule agonists of the thyrotropin-releasing hormone receptor (TRHR) signaling pathway (AID 1346891; calls by dose curve; also: series mostly up to about 58 µM). The gist of the method:
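Intracellular calcium rise, read as fluorescence every second for 3 min, served as the agonist signal in dye-loaded HEK293 cells expressing TRHR; each compound ran at 15 concentrations in triplicate.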

Results filed as inconclusive are left out. A structure can be active in one record and inactive in another. Calls of active or inactive are those of the source. Unless noted, calls follow the shape of the dose curve; as a rule, active = well fitted curve in the direction sought with a large enough effect in the repeat runs; inconclusive = weak or mixed curves; inactive = no such curve, though single readings can be large; an effect the other way counts as inactive or inconclusive.

Sequence of Thyrotropin-releasing hormone receptor (Homo sapiens) (P34981 whole entry, looked up): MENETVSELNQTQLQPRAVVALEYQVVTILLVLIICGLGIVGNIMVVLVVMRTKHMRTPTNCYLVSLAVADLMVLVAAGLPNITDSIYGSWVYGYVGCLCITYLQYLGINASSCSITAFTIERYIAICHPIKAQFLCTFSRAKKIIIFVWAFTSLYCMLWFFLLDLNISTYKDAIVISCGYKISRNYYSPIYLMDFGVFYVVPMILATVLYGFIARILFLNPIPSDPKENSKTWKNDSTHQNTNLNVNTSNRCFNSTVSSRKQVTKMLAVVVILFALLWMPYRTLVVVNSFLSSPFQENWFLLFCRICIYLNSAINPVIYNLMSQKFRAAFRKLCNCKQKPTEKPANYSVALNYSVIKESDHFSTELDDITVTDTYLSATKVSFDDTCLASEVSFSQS
Sequence of Thyrotropin receptor (Homo sapiens) (P16473 whole entry, looked up): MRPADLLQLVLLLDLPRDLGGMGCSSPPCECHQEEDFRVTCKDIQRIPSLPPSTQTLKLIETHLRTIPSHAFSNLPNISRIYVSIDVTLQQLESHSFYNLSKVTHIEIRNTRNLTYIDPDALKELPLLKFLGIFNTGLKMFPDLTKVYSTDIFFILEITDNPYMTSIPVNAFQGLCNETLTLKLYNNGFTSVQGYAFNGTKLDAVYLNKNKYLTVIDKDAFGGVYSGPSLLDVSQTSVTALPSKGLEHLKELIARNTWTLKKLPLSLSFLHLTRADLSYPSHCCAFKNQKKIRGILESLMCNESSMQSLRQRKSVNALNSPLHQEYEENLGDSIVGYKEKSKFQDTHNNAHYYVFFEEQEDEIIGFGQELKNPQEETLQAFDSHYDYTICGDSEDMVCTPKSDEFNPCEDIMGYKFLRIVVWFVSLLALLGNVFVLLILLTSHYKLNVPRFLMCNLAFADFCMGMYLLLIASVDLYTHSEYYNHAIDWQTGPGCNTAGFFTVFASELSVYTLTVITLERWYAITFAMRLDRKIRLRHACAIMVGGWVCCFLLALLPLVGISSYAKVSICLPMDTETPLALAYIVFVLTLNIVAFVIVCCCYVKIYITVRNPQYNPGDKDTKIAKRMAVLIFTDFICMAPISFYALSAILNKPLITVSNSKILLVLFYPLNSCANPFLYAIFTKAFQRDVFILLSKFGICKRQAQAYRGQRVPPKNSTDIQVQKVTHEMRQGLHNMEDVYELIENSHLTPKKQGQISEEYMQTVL
Sequence of Estrogen receptor (Homo sapiens) (P03372 whole entry, looked up): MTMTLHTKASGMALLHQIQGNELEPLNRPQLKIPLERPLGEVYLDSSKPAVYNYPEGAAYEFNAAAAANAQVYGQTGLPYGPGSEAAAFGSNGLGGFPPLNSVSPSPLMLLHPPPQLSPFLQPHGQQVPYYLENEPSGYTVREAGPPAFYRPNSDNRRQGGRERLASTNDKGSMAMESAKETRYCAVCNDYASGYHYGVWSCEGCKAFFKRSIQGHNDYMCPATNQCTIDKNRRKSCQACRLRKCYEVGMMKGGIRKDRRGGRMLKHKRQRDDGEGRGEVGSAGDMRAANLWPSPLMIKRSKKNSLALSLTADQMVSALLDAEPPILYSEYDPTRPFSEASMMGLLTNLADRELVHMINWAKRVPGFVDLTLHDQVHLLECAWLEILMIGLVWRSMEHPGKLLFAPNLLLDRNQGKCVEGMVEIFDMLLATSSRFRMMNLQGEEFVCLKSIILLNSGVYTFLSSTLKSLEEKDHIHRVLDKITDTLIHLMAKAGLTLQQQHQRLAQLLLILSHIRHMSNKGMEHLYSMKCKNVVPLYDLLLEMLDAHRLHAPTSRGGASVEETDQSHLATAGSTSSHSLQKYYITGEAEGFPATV

Regarding `[Na+]`, the Potency result in [1], in [2], in [3], in experiment [4], in experiment [5] and in experiment [6] was “inactive” each time. Moreover, the Potency entry in [7], in [8], in experiment [9], in [10], in experiment [11] and in [12] was “inactive” each time. Besides, the call in [13] was inactive.
With `CC(C)(C)c1cccc(C(C)(C)C)c1O`, the Potency entry in experiment [2], in experiment [3], in experiment [4], in experiment [5], in [14] and in [15] was “inactive” throughout. The Potency entry in experiment [6], in [7], in [8], in experiment [9], in experiment [11] and in [12] was “inactive” in each case. The call in experiment [13] was inactive.
`CC(C)[C@@H]1CC[C@@H](C)CC1=O`: the Potency in experiment [1] is 24.3 µM (active) and inactive. The Potency result in [2], in experiment [3], in [4], in experiment [14], in experiment [15] and in [6] was “inactive” each time. The Potency result in experiment [7], in experiment [8], in [9], in experiment [10], in experiment [11] and in experiment [12] was “inactive” each time. The outcome in experiment [13] was inactive.
As for `CCCCCCOCCOCCO`, the Potency entry in experiment [1], in [2], in [3], in experiment [4], in [14] and in experiment [15] was “inactive” throughout. For the same molecule, the Potency entry in experiment [7], in [8], in experiment [9], in experiment [10], in experiment [11] and in experiment [12] was “inactive” each time. The call in [13] was inactive.
For the molecule `C=C[C@H]1CN2CC[C@H]1C[C@H]2[C@H](O)c1ccnc2ccc(OC)cc12`, the Potency entry in [2], in experiment [3], in [4], in experiment [6], in experiment [7] and in experiment [8] was “inactive” each time. The Potency entry in [9], in experiment [10], in [12], in experiment [16] and in [17] was “inactive” in each case. The outcome in experiment [13] was inactive.
As for `C=CCNCC=C`, the Potency entry in [1], in [2], in experiment [3], in [4], in [5] and in experiment [6] was “inactive” in each case. Besides, the Potency result in experiment [7], in [8], in [9], in experiment [10], in [11] and in experiment [12] was “inactive” in each case. Also, the Potency result in experiment [16] and in experiment [17] was “inactive” throughout. Moreover, the call in experiment [13] was inactive.
On to `O=C(O)CCCCCCCCCCCC(=O)O`, for which the Potency result in experiment [1], in experiment [2], in [3], in experiment [4], in experiment [14] and in experiment [15] was “inactive” throughout. Further, the Potency result in experiment [7], in [8], in [9], in experiment [10], in [11] and in [12] was “inactive” each time. Also, the Potency result in [16] and in experiment [17] was “inactive” throughout.
On to `CC(=O)Nc1ccc2c(c1)Cc1cc(NC(C)=O)ccc1-2`, for which the Potency result in experiment [1], in experiment [2], in [3], in experiment [4], in experiment [5] and in experiment [14] was “inactive” throughout. Besides, the Potency entry in experiment [15], in experiment [7], in [8], in experiment [9], in experiment [10] and in experiment [11] was “inactive” each time. Further, the Potency entry in experiment [12], in experiment [16] and in [17] was “inactive” throughout. Also, in experiment [13], the outcome was inactive.

The values above are taken from PubChem BioAssay (Tox21).
